A selection: hits, their analogues and other compounds. The true share with any hit is near 19%.
Lassa entry inh – qHTS for Inhibitors of binding or entry into cells for Lassa Virus; Lassa virus pseudotype entry inhibition, cell reporter; Potency, µM (top dose mostly 37.9 µM), without a hit: at the top dose activity change, negative = inhibition, usual class: inhibitors; 300,000 tested, 1.2% active; calls by dose curve; tested in HEK293 cells; also: potency is read from the fitted curve at half-maximal effect; % is scaled to controls: 0 for no effect and ±100 for the full control effect; nearly all actives have a fitted effect of over 50% in size
CHX counter – Cycloheximide Counterscreen for Small Molecule Inhibitors of Shiga Toxin. cell reporter, cycloheximide protein synthesis inhibition counterscreen. max response, %. 300,000 tested, 12% active; in the data active = max response mostly above about 13%, no sharp cut-off; inactive = mostly below about 14%; also: read at 38.3 µM for the half of the compounds with a filed dose; 0% is about no effect
MARV entry inh – qHTS for inhibitors of binding or entry into cells for Marburg Virus; 300,000 tested, 1.8% active; Potency, µM (titrated, usually from 37.8 µM), inactives show top-dose activity change, negative = inhibition, hits mostly inhibitors; Marburg virus pseudotyped entry inhibition, cell reporter; AID 540276, 2011; calls by dose curve; tested in HEK293 cells; also: potency is read from the fitted curve at half-maximal effect; % is scaled to controls: 0 for no effect and ±100 for the full control effect
Pf growth 96h – Primary qHTS for delayed death inhibitors of the malarial parasite plastid, 96 hour incubation | P. falciparum luciferase reporter growth, 96 h | Potency, µM (top dose mostly 28.7 µM), for inactives: top-dose activity change, negative = inhibition, usual class: inhibitors | 320,000 tested, 6.9% active | AID 504834, 2011; also: potency is read from the fitted curve at half-maximal effect; % is scaled to controls: 0 for no effect and ±100 for the full control effect
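P. falciparum expressing integrated firefly luciferase, in erythrocytes at 2% hematocrit, 0.05% parasitemia, incubated with compounds 96 h at 37 C, 5% CO2. Growth inhibition read as loss of luminescence; two-generation exposure targets delayed-death apicoplast inhibitors.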
Pf growth 48h – Primary qHTS for delayed death inhibitors of the malarial parasite plastid, 48 hour incubation; 310,000 tested, 5.9% active; Potency, µM (top dose mostly 28.7 µM), without a hit: at the highest dose activity change, negative = inhibition, hits mostly inhibitors; P. falciparum luciferase growth in erythrocytes, 48 h; also: potency is read from the fitted curve at half-maximal effect; % is scaled to controls: 0 for no effect and ±100 for the full control effect
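Cell-based growth assay: transgenic P. falciparum expressing firefly luciferase, cultured in red cells within RPMI 1640 containing 0.5% w/v Albumax, 24 mM bicarbonate and gentamycin. A drop in luciferase activity indicates inhibition.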
Shiga inhibitor – A qHTS for Small Molecule Inhibitors of Shiga Toxin | 290,000 tested, 9.2% active | Vero cells, Shiga toxin protein synthesis inhibition reporter | inhibition, % at 38.7 µM; in the data active = inhibition mostly above about 28%, no sharp cut-off; inactive = mostly below about 43%; also: 0% is about no effect
Starred values were filed as active, the others as inactive; i = inactive; ? = inconclusive; · = no result shown; + = active, no number; [ ] = another dose, or the depositor's remark. Unless noted, calls follow the shape of the dose curve; as a rule, active = well fitted inhibition curve with a large enough effect; inconclusive = small, poorly fitted or top-dose-only effect, or another doubt; inactive = no such curve, though single readings can be large or run the other way.

SMILES | Lassa entry inh | CHX counter | MARV entry inh | Pf growth 96h | Pf growth 48h | Shiga inhibitor
COc1ccccc1OCC(=O)NCCSCc1ccccc1Cl | 9% | 13 | -6% | 22% | ? | -44
COC(=O)c1ccc(OCC(=O)c2ccc(O)cc2O)cc1 | ? | 11 | 28% | -25% | 221% | 54
CSc1cccc(NC(=O)Nc2ccccc2C(N)=O)c1 | · | 47* | · | ? | ? | 39*
CCCCn1cc(S(=O)(=O)c2ccccc2)c(=O)c2cc(F)c(N3CCC(C)CC3)cc21 | 3%[46.1 µM] | · | · | · | · | ·
CCOC(=O)c1ccc2c(c1)nc(-c1ccccn1)n2CC | · | 61* | -25%[46.1 µM] | 140% | 39% | 107*
O=C(Nc1ccccc1F)Nc1ccc([N+](=O)[O-])cc1Cl | -30% | 9.8* | -28% | 16% | 63% | 29*
Cc1cc(C(=O)CCC(=O)N2CCN(c3ccccc3O)CC2)c(C)s1 | · | · | · | -19% | ? | ·
CC1C(c2ccccc2)N(C)C(c2ccccc2)C(C)C1(O)C#Cc1ccccc1 (stereo not given) | 0% | 6 | ? | -15% | 9.3µM* | -5
CCCCCCSc1ncc(C#N)c(N)n1 | -18% | 29* | 8% | -26% | 29% | 37*
COc1cc(CC2COC(c3ccc(O)c(OC)c3)C2COC(C)=O)ccc1O (stereo not given) | · | -2 | · | 10µM* | -12% | -10
COc1cccc(/C=N/Nc2nccnc2Cl)c1O | 2.1µM* | 13* | 1.6µM* | -3% | ? | 34
O=C(Nc1ccc(F)cc1F)c1ccc2ncsc2c1 | · | 63* | · | 99% | 130% | 97*
COc1ccc(N2CCC(CNC(=O)Nc3ccc(C)c(C)c3)C2)cc1 (stereo not given) | 1% | -2 | -22% | -2% | -8% | -18
O=C(NCCc1ccccc1)C1CCC(=O)N1CCc1ccccc1 (stereo not given) | 3%[46.1 µM] | -6 | -24%[46.1 µM] | -21% | -27%[0.00184 µM] | -12
COc1ccc(S(=O)(=O)N2CCCCCC2)cc1NC(=O)Cc1ccccc1 | 3% | -1 | -3% | -3% | ? | -6
COc1ccc(-c2nc3c(c(SCC(=O)N4CCOCC4)n2)COC(C)(C)C3)cc1 | -4% | 2 | 3% | 16%[5.75 µM] | 18% | -8
Cc1oc(-c2ccc(Cl)cc2)cc1C(=O)O | -15%[46.1 µM] | 43* | ? | 128% | 144% | 46
Oc1ccc(Cl)cc1C=NCCc1ccccc1 | 5% | 15* | 24% | 51% | 20% | 57*
CC(C)Oc1ccc(C2c3c(oc4ccccc4c3=O)C(=O)N2CCCN2CCOCC2)cc1 (stereo not given) | -1% | 17* | -4% | ? | ? | 54*
O=[N+]([O-])c1ccc(N2CCCC2)cc1NC(c1ccccc1)c1ccccc1 | 9% | -2 | 6% | ? | ? | 21
O=S(=O)(c1ccc(-c2csc(=Nc3ccccc3)n2CCCN2CCOCC2)cc1)N1CCOCC1 | -1% | -3 | ? | -18% | ? | -16
C=C(C)COc1ccc(-c2[nH]ncc2Oc2ccccc2OCC)c(O)c1 | ? | 9 | ? | 1.2µM* | 1.3µM* | 26
COC(=O)c1ccccc1S(=O)(=O)NNC(=O)C1COc2ccccc2O1 (stereo not given) | 23% | · | 14%[46.1 µM] | 22% | 46% | ·
O=C(COc1cccc2cccnc12)NNC(=S)Nc1ccccc1 | · | 2 | · | 0.66µM* | -22% | 9
CNc1ccc(/C=C(\C#N)c2ccccn2)cc1[N+](=O)[O-] | ? | 45* | ? | 187% | 223% | 69*
SMILES | Lassa entry inh | CHX counter | MARV entry inh | Pf growth 96h | Pf growth 48h | Shiga inhibitor
O=C(NCc1ccccc1Cl)c1ccc2ccccc2n1 | ? | 52* | ? | 42% | 63% | 86*
O=C(NCCc1c[nH]c2ccccc12)c1c(Cl)nc2sccn12 | -3% | 23* | 4% | -10% | 24% | 44
CCc1nnc(NS(=O)(=O)c2ccc(NC(=O)c3ccccc3)cc2)s1 | · | -1 | · | -2% | ? | -11
COc1cc(/C=C2\CC/C(=C\c3ccc(OCCO)c(OC)c3)C2=O)ccc1OCCO | 1% | -3 | ? | -1% | ? | -13
O=C(NC1CCCCCC1)c1ccc2c(=O)n3c(nc2c1)CCCCC3 | -30% | 31* | ? | 108% | · | 46
C=CCSc1nc2sc(C)c(C)c2c(=O)[nH]1 | · | -3 | · | 5% | 10% | -4
O=C(OCc1nc2ccccc2s1)[C@@H]1CCCN1S(=O)(=O)c1ccccc1F | · | 26* | -5% | · | 32% | 49
CCOc1ccccc1-n1nnnc1SCc1nc2ccccc2s1 | 5% | 48* | ? | 7% | 62% | 168*
Nc1nnc(SCCCC(=O)c2ccc(F)cc2)s1 | -10% | 33* | 4% | 6% | 31% | +
O=C(Nc1ccc2nc3n(c(=O)c2c1)CCCCC3)c1ccccn1 | ? | 36* | -31% | -35% | 1% | 59*
Cc1cc[n+](CCC(=O)O)c2ccccc12 | -5% | 8 | 28%[46.1 µM] | ? | · | -12
Cc1ccc(CNC(=O)C2CC3Cn4c(nc5cc6ccccc6cc54)C3N2C)o1 (stereo not given) | · | -1 | · | 35% | ? | -5
Cc1ccc(S(=O)(=O)C(CNS(=O)(=O)c2cc(F)ccc2F)c2cccs2)cc1 (stereo not given) | -7%[46.1 µM] | · | · | · | · | ·
CC1(C)SC(=S)N(/N=C/c2cccnc2)C1N(O)C(=O)Nc1ccccc1 (stereo not given) | · | -3 | 0% | ? | -8% | 23
C=C(C)COc1ccc(-c2n[nH]c(C)c2Oc2ccccc2OC)c(O)c1 | ? | -1 | ? | 4.7µM* | 5.2µM* | 15
CSc1ccccc1NC(=O)CN(Cc1ccccc1)S(C)(=O)=O | 0% | -1 | 3% | i | ? | 12
CN(C)S(=O)(=O)c1ccc(NC(=O)CN2C(=O)NC(Cc3ccccc3)C2=O)cc1 (stereo not given) | · | · | · | -15% | ? | ·

Screens (PubChem BioAssay)
